Data from PubChem BioAssay (NCATS).
“And” between values parts separate entries of the source, which are not always exact repeats. Identical values can stand only once. Results filed as inconclusive are left out. The source made the active and inactive calls. Unless noted, the call rests on the fitted dose curve; in most records, active means well fitted cell-killing curve with a large enough effect; inconclusive means small, poorly fitted or top-dose-only effect; inactive means flat fitted curve, though single readings scatter.

How the values were obtained:
[1] = Cell Viability - LYMP2-006 (AID 978);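 further: series mostly up to about 92 µM; cells exposed to compound for 24 hours; on the % scale 0 is the no-effect control and ±100 the full control effect; nearly all actives have a fitted effect of over 60% in size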
Procedure, shortened: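 In this cytotoxicity screen, the human lymphoblastoid line grew in complete medium with test compounds for 24 hr at 37 C. Cellular ATP served as the viability signal.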

[2] = Cell Viability - LYMP2-007 (AID 979);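 further: cells exposed to compound for 24 h before reading; 0% = DMSO only and the negative end = 92 µM tetraoctylammonium bromide; nearly all actives have a fitted effect of over 60% in size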
Procedure, shortened: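 qHTS cytotoxicity: 2500 cells/well, 5 hr 37 C settle, compound 24 hr 37 C, CellTiter-Glo 30 min RT, luminescence. Decrease in ATP = toxicity. AC50 by standard Hill equation; tetraoctylammonium bromide positive control.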

[3] = Cell Viability - LYMP2-008 (AID 980); further: on the % scale 0 is the no-effect control and ±100 the full control effect; nearly all actives have a fitted effect of over 60% in size
Procedure, shortened: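 Luminescent ATP read-out (CellTiter-Glo, 30 min RT) after 24 hr compound exposure at 37 C of human lymphoblastoid cells in complete medium. Decrease in ATP taken as cytotoxicity; AC50 derived by standard Hill fit of qHTS concentration-response data.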

[4] = Cell Viability - LYMP2-010 (AID 981);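 further: cells exposed to compound for 24 hours at 37 °C; on the % scale 0 is the no-effect control and ±100 the full control effect; nearly all actives have a fitted effect of over 55% in size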
Procedure, shortened: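 qHTS cytotoxicity, 1536-well: 2500 cells/well, 5 hr settle, 24 hr compound at 37 C, CellTiter-Glo 30 min RT, luminescence read. Decrease in ATP = toxicity; AC50 via standard Hill equation. Positive control tetraoctylammonium bromide.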

[5] = Cell Viability - LYMP2-012 (AID 982);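 further: cellular ATP by luciferase luminescence where a drop means cytotoxicity; cells exposed to compound for one day before reading; 0% = DMSO only and full loss = 92 µM tetraoctylammonium bromide; nearly all actives have a fitted effect of over 55% in size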
[6] = Cell Viability - LYMP2-014 (AID 983);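 further: series mostly up to about 92 µM; plate controls were DMSO only for no effect and 92 µM tetraoctylammonium bromide for full effect; nearly all actives have a fitted effect of over 50% in size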
Procedure, shortened: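 2500 cells/well, 5 hr 37 C; cpd 24 hr 37 C, complete medium; CellTiter-Glo 30 min RT, luminescence; ATP loss = toxicity; AC50 via Hill eqn; tetraoctylammonium bromide positive control.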

[7] = Cell Viability - LYMP2-016 (AID 984);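 further: cells exposed to compound for 24 hours at 37 °C; on the % scale 0 is the no-effect control and ±100 the full control effect; nearly all actives have a fitted effect of over 55% in size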
Procedure, shortened: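 Concentration-dependent ATP depletion measured in LYMP2-016 lymphoblastoid cells, 24 h, 37 C; luciferase-based luminescent detection; Hill-equation AC50.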

[8] = Cell Viability - LYMP2-018 (AID 985);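 further: plate controls were DMSO only for no effect and tetraoctylammonium bromide at 92 µM for full effect; nearly all actives have a fitted effect of over 50% in size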
Procedure, shortened: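 2500 cells/well; 5 hr 37 C; cmpd 24 hr 37 C, complete medium; CellTiter-Glo 30 min RT; luminescence. Tetraoctylammonium bromide positive control. AC50 via Hill fit.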

[9] = Cell Viability - LYMP2-020 (AID 986);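 further: series mostly up to about 92 µM; plate controls were DMSO only for no effect and tetraoctylammonium bromide at 92 µM for full effect; nearly all actives have a fitted effect of over 55% in size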
Procedure, shortened: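 qHTS, 2500 cells/well; 5 hr then 24 hr compound exposure, 37 C; CellTiter-Glo luminescence after 30 min RT; ATP decrease taken as cytotoxicity; AC50 via Hill equation; tetraoctylammonium bromide positive control.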

[10] = Cell Viability - LYMP2-022 (AID 987)
Procedure, shortened: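 Luminescent ATP read-out (CellTiter-Glo, 30 min, RT) after 24 hr, 37 C compound exposure of 2500 human lymphoblastoid cells/well in complete medium. Cytotoxicity taken as concentration-dependent ATP loss; AC50 from standard Hill equation.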

[11] = Cell Viability - LYMP2-024 (AID 988);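 further: plate controls were DMSO only for no effect and 92 µM tetraoctylammonium bromide for full effect; nearly all actives have a fitted effect of over 60% in size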
Procedure, shortened: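 ATP-based luminescence (CellTiter-Glo, 30 min RT) after 24 h compound exposure at 37 C of 2500 lymphoblastoid cells/well; decrease in ATP taken as cytotoxicity. qHTS concentration-response fitted to standard Hill equation for AC50.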

[12] = Cell Viability - LYMP2-026 (AID 989); further: on the % scale 0 is the no-effect control and ±100 the full control effect; nearly all actives have a fitted effect of over 50% in size
Procedure, shortened: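 qHTS cytotoxicity: 2500 cells/well, 5 hr 37 C, compound 24 hr 37 C, CellTiter-Glo 30 min RT, luminescence. Tetraoctylammonium bromide positive control. AC50 via standard Hill fit.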

[13] = Cell Viability - LYMP1-002 - Assay at 24 hr (AID 993); further: on the % scale 0 is the no-effect control and ±100 the full control effect
Procedure, shortened: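 CellTiter-Glo luminescence (intracellular ATP) after 24 h compound exposure, 37 C, in LYMP1-002 human lymphoblastoid cells; decreased ATP taken as cytotoxicity. AC50 from standard Hill fit of concentration-response curves.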

[14] = Cell Viability - LYMP1-002 - Assay at 40 hr (AID 994)
Procedure, shortened: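 qHTS cytotoxicity; 2500 cells/well, 5 hr 37 C settle, compound 40 hr 37 C. CellTiter-Glo, 30 min RT, luminescence (ATP). Concentration-response, Hill fit → AC50. Pos. ctrl tetraoctylammonium bromide.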

[15] = biological target: Estrogen receptor (Homo sapiens) (UniProt P03372); test: qHTS assay for small molecule antagonists of estrogen receptor alpha signaling (AID 588513; active means well fitted curve in the direction sought with a large enough effect in the signal ratio, with a control signal flat, not every such curve was filed as active; the % refers to the signal ratio; further: on the % scale 0 is the no-effect control and ±100 the full control effect)
Sequence of Estrogen receptor (Homo sapiens) (P03372 whole entry, looked up): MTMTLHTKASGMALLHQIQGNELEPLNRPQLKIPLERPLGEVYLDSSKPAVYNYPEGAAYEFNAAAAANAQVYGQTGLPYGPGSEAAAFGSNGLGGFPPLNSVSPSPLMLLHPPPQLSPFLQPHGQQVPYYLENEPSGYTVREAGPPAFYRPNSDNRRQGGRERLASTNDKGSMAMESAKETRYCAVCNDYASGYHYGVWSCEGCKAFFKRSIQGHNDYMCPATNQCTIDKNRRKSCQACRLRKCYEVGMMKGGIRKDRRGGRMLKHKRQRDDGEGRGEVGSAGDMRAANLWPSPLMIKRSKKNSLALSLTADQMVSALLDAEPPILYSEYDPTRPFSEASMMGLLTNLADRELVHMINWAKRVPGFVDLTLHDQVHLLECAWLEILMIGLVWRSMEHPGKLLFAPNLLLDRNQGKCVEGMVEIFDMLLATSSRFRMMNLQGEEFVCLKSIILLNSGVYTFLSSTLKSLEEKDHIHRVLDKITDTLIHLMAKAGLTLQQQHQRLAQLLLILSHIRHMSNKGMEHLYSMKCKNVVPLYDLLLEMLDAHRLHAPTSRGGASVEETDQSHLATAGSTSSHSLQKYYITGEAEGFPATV
Procedure, shortened: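 Antagonist-mode qHTS in ER-alpha-UAS-bla HEK 293 cells: compound titration, 0.5nM estradiol for 18 h, CCF4 fluorescence, Hill-derived IC50.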

[16] = biological target: Estrogen receptor (Homo sapiens) (UniProt P03372); test: qHTS assay for small molecule agonists of estrogen receptor alpha signaling (AID 588514; calls by dose curve;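 further: 0% = vehicle only and 100% = reference agonist; nearly all actives have a fitted effect of over 70% in size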)
Procedure, shortened: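 Read-out: CCF4 fluorescence from a beta-lactamase reporter in ER-alpha-UAS-bla HEK 293 cells after 18 hrs of compound exposure at 37 C. Normalized to 20 nM 17-beta-estradiol (100%) and DMSO (0%).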

[17] = biological target: Glucocorticoid receptor (Homo sapiens) (UniProt P04150); test: qHTS assay for small molecule agonists of glucocorticoid receptor signaling (AID 588532; active means well fitted curve in the direction sought with a large enough effect in the signal ratio, with a control signal flat; the % refers to the signal ratio;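 further: 100% = dexamethasone at 0.1 µM and 0% = DMSO only wells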); conditions: HeLa MMTV-bla, beta-lactamase ratio, agonist, 18 h; stronger effect = higher value; percent of dexamethasone control, DMSO zero
Sequence of Glucocorticoid receptor (Homo sapiens) (P04150 whole entry, looked up): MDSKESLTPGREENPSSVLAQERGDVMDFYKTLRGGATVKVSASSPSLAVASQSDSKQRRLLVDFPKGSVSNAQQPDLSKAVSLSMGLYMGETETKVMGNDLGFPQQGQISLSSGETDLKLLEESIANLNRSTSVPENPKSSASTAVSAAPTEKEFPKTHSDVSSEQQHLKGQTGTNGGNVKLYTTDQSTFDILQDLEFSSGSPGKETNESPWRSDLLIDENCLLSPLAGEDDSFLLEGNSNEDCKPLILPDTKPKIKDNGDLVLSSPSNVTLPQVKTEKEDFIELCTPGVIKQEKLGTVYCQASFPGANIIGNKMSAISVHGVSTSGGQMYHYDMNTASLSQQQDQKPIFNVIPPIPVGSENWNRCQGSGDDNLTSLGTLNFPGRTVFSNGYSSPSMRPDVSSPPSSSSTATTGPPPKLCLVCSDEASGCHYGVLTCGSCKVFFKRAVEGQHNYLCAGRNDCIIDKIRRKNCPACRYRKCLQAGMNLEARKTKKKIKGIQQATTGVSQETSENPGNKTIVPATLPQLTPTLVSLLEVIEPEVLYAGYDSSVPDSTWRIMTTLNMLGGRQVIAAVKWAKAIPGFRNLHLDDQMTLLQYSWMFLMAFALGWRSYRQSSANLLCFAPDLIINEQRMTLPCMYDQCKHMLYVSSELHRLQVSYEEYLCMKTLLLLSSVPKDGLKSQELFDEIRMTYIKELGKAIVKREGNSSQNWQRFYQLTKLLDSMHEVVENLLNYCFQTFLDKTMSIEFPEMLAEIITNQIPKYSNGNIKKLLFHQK
Procedure, shortened: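 Stimulation of a glucocorticoid response element-driven beta-lactamase gene was measured in HeLa cells. Responses were scaled between DMSO basal and 0.1 uM dexamethasone, then fitted for half-maximal stimulation.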

[18] = biological target: Glucocorticoid receptor (Homo sapiens) (UniProt P04150); test: qHTS assay for small molecule antagonists of glucocorticoid receptor signaling (AID 588533; active means well fitted inhibition curve with a large enough effect in the signal ratio, with a control signal flat, not every such curve was filed as active; the % refers to the signal ratio;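 further: cells stimulated with 2 nM dexamethasone as agonist; on the % scale 0 is the no-effect control and ±100 the full control effect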)
Procedure, shortened: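 Antagonist-mode qHTS: compound titrations added to GRE-bla HeLa cells, then dexamethasone 2 nM final; 18 h, 37 C. CCF4 FRET fluorescence normalized to dexamethasone and DMSO; IC50 from Hill fit.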

[19] = biological target: Peroxisome proliferator-activated receptor gamma (Homo sapiens) (UniProt P37231); test: qHTS assay for small molecule agonists of peroxisome proliferator-activated receptor gamma signaling (AID 588536; active means well fitted curve in the direction sought with a large enough effect in the signal ratio, with a control signal flat, not every such curve was filed as active; the % refers to the signal ratio;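 further: 0% = DMSO basal wells and 100% = rosiglitazone at 2 µM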)
Sequence of Peroxisome proliferator-activated receptor gamma (Homo sapiens) (P37231 whole entry, looked up): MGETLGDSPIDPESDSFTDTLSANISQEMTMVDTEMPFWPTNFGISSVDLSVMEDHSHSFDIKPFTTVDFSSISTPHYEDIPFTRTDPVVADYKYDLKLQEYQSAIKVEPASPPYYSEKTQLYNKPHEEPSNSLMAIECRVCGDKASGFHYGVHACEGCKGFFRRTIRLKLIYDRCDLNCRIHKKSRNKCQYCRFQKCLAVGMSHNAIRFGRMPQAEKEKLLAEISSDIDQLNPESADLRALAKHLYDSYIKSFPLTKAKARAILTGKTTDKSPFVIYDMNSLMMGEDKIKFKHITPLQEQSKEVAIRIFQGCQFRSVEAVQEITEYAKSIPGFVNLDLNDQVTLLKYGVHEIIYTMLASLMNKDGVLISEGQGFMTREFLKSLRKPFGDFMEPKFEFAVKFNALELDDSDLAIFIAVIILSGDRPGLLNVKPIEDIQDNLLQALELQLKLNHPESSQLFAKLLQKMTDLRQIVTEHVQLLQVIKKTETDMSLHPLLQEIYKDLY
Procedure, shortened: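 Compound treatment: 16 h, 37 C, HEK293 GeneBLAzer cells. Detection: CCF4, 2 h RT. Values: Hill-fit EC50, efficacy as % of 2 uM rosiglitazone.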

[20] = biological target: Peroxisome proliferator-activated receptor gamma (Homo sapiens) (UniProt P37231); test: qHTS assay for small molecule antagonists of peroxisome proliferator-activated receptor gamma signaling (AID 588537; active means well fitted inhibition curve with a large enough effect in the signal ratio, with a control signal flat, not every such curve was filed as active; the % refers to the signal ratio;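 further: reporter cells co-stimulated with 50 nM rosiglitazone agonist during compound treatment; % of control where 0% means no effect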)
Procedure, shortened: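 HEK293 cells, PPAR-gamma-UAS-bla, 3000/well. Pre-incubation 6-6.5 h, 37 C. Compound titration with rosiglitazone 50 nM final, 16 h. CCF4 dye, 2 h RT, dual-emission fluorescence.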

[21] = biological target: Vitamin D3 receptor (Homo sapiens) (UniProt P11473); test: qHTS assay for small molecule antagonists of vitamin D receptor signaling (AID 588541; calls by dose curve;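 further: receptor activated by calcitriol during compound treatment; series mostly up to about 77 µM; on the % scale 0 is the no-effect control and ±100 the full control effect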)
Sequence of Vitamin D3 receptor (Homo sapiens) (P11473 whole entry, looked up): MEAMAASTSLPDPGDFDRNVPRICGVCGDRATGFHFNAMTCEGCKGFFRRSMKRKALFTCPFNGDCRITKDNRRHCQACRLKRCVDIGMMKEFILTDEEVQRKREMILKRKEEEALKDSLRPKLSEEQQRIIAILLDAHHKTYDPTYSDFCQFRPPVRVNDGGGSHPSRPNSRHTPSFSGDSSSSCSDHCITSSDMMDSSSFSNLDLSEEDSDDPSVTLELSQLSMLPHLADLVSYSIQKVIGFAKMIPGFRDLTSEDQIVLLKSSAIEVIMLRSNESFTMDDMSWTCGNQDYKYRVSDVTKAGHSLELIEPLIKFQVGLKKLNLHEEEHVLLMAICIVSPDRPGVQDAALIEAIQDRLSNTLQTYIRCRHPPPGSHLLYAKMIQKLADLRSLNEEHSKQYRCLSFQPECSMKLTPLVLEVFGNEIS
Procedure, shortened: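 VDR-UAS-bla HEK293T cells (2000/well, 2% charcoal-stripped FBS) were treated with titrated compounds plus 1-alpha,25-dihydroxyvitamin D3 (50 nM or 3 nM final) for 16 h at 37 C. CCF4 beta-lactamase fluorescence was read; Hill fits gave IC50.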

[22] = biological target: Vitamin D3 receptor (Homo sapiens) (UniProt P11473); test: qHTS assay for small molecule agonists of vitamin D receptor signaling (AID 588543; calls by dose curve;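 further: 0% = DMSO basal and 100% = reference agonist control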)
Procedure, shortened: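 Measured: β-lactamase reporter activity (CCF4, 405 nm excitation, 460/530 nm emission) in HEK293T VDR-UAS-bla cells after 16 h compound exposure at 37 °C. Normalization against 50 nM 1α,25-dihydroxyvitamin D3 and DMSO; Hill-fit EC50.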

CCCCOC(=O)c1ccccc1C(=O)OCCCC
inactive: Potency [1] | Potency [2] | Potency [3] | Potency [4] | Potency [5] | Potency [6] | Potency [7] | Potency [8] | Potency [9] | Potency [10] | Potency [11] | Potency [12] | Potency [13] | Potency [14] | Potency [15] | Potency [16] | activation [17] -1.41% and -0.473% | Potency [18] | outcome [19] | Potency [20] | outcome [21] | outcome [22]
